Test results as given in the supplement of paper PMC10849652.
Of roughly 7,900 targets only a part is listed; those with a hit were picked by preference. About 0.6% of all pairs of compound and target were hits. Values without a mark were called inactive.

Assays:
Test in all cases: log2 fold change, soluble protein after heating vs DMSO (PISA); higher = thermal stabilisation; K562 cells, 10 uM, 30 min; active = over 0.2 and 3.5 SD of the protein, either way, in both replicates (recomputed)
erlotinib = compound: C#Cc1cccc(Nc2ncnc3cc(OCCOC)c(OCCOC)cc23)c1 [erlotinib]
Summary of the method: (§1)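 Thermal stability values are relative to control samples and come from duplicates. They are expressed as log2 fold changes. For measurement, K562 cells (2×10^6 cells/mL) received 10 μM compound for 30 min, and aliquots were heated for 3 min over 48°C-58°C, pooled, and extracted at 4°C in PBS with 0.5% NP-40. Soluble protein, the supernatant after 21,000xg for 90 min, was quantified by TMTpro 16plex LC-MS/MS with equalised channel sums.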

[1] = compound: C/C(=N\NC(=O)C1=CC(=CC=C1)S(=O)(=O)N2CCOCC2)/C3=C(C=CC(=C3)Cl)O
Summary of the method: as §1

[2] = compound: C1=CC(=C(C=C1Cl)C2=NC3=NC=CN=C3C(=N2)NC4=CC=NC=C4)F
Summary of the method: as §1

[3] = compound: C1=CC(=CC=C1C2=NC3=C(N2)C=C(C=C3)C(=O)N)OC4=CC=C(C=C4)Cl
Summary of the method: as §1

[4] = compound: C1=CC2=C(C=CC(=C2)/C=C\3/C(=O)NC(=NCC4=CC=CS4)S3)N=C1
Summary of the method: as §1

[5] = compound: C1=CC2=NC=CN=C2C=C1/C=C/3\C(=O)NC(=O)S3
Summary of the method: as §1

[6] = compound: C1=CC=C(C=C1)C2=NC(=C(N2)C3=CC=NC=C3)C4=CC(=C(C=C4)Cl)O
Summary of the method: as §1

[7] = compound: C1=CC=C2C(=C1)C3=NNC4=CC=CC(=C43)C2=O
Summary of the method: as §1

[8] = compound: C1CCN(C1)C(=O)NC2=CC=CC(=C2)NC3=NC=C(C(=N3)NCCC4=CN=CN4)Br
Summary of the method: as §1

[9] = compound: C1CN(CCC1(CC2=CC=C(C=C2)Cl)N)C3=NC=NC4=C3C=CN4
Summary of the method: as §1

IRAK-1-4 Inhibitor I = compound: C1COCCN1CCN2C3=CC=CC=C3N=C2NC(=O)C4=CC(=CC=C4)[N+](=O)[O-] [IRAK-1-4 Inhibitor I]
Summary of the method: as §1

ibrutinib = compound: C=CC(=O)N1CCC[C@@H](n2nc(-c3ccc(Oc4ccccc4)cc3)c3c(N)ncnc32)C1 [ibrutinib]
Summary of the method: as §1

[10] = compound: CC(=O)c1cnc2ccc(-c3cc(Cl)c(O)c(Cl)c3)nc2c1N[C@H]1CC[C@H](CN(C)C)CC1
Summary of the method: as §1

ralimetinib = compound: CC(C)(C)Cn1c(N)nc2ccc(-c3[nH]c(C(C)(C)C)nc3-c3ccc(F)cc3)nc21 [ralimetinib]
Summary of the method: as §1

[11] = compound: CC(C)(O)CC(=O)NCCn1ccc2ncnc(Nc3ccc(Oc4cccc(C(F)(F)F)c4)c(Cl)c3)c21
Summary of the method: as §1

[12] = compound: CC(C)C1=C2N=C(C=C(N2N=C1)NCC3=CC=CC=C3)NCCCCCCN
Summary of the method: as §1

[13] = compound: CC(C)C[C@@H](C=O)NC(=O)[C@H](CC(C)C)NC(=O)[C@H](CC(C)C)NC(=O)OCc1ccccc1
Summary of the method: as §1

pinometostat = compound: CC(C)N(C[C@H]1O[C@@H](n2cnc3c(N)ncnc32)[C@H](O)[C@@H]1O)[C@H]1C[C@@H](CCc2nc3cc(C(C)(C)C)ccc3[nH]2)C1 [pinometostat]
Summary of the method: as §1

[14] = compound: CC1=C(C(CC(=O)N1)C2=CC=C(C=C2)C(F)(F)F)C(=O)NC3=C(C=C4C(=C3)C=NN4)F
Summary of the method: as §1

[15] = compound: CC1=C(C2=C(C=C1)C(=O)C3=CC=CC=C3N2CCCN)C
Summary of the method: as §1

UniProt Q32MZ4, sequence (Q32MZ4 whole entry, looked up): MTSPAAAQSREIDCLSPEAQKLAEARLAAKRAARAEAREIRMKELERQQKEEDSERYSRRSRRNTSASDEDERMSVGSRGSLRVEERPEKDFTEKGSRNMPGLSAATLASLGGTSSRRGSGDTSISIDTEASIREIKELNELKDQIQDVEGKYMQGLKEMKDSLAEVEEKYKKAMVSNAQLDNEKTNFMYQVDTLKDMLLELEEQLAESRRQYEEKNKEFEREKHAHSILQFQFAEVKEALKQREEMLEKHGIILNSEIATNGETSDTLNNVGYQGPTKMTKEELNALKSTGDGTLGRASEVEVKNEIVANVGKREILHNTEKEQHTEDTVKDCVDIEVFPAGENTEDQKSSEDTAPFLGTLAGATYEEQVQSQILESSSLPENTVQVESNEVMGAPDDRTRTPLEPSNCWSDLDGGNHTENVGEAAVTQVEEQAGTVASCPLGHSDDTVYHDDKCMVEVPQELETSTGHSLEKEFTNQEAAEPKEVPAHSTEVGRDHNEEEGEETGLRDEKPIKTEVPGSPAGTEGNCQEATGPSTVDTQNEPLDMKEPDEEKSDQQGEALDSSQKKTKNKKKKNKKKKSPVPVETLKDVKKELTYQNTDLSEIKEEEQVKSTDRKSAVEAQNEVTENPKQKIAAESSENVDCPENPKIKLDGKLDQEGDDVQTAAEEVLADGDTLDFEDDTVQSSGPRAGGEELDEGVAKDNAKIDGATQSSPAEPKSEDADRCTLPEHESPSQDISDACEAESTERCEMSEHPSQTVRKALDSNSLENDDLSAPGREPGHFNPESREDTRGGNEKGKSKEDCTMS
UniProt P10620, sequence (P10620 whole entry, looked up): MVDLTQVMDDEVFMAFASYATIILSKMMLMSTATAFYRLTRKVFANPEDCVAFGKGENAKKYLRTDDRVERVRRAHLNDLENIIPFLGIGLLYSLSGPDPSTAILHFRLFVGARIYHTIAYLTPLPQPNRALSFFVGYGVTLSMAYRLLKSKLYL
UniProt P14174, sequence (P14174 whole entry, looked up): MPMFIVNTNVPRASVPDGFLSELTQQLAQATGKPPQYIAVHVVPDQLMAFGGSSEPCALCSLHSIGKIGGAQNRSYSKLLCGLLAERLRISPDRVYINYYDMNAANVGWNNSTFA
UniProt Q14681, sequence (Q14681 whole entry, looked up): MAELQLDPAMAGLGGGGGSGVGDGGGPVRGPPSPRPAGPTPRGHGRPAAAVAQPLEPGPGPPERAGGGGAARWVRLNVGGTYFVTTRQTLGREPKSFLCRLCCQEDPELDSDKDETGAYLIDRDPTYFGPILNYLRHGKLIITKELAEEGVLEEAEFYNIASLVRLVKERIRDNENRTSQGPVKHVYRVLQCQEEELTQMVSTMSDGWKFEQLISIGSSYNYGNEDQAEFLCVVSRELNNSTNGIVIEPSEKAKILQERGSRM
UniProt Q9NYL2, sequence (Q9NYL2 whole entry, looked up): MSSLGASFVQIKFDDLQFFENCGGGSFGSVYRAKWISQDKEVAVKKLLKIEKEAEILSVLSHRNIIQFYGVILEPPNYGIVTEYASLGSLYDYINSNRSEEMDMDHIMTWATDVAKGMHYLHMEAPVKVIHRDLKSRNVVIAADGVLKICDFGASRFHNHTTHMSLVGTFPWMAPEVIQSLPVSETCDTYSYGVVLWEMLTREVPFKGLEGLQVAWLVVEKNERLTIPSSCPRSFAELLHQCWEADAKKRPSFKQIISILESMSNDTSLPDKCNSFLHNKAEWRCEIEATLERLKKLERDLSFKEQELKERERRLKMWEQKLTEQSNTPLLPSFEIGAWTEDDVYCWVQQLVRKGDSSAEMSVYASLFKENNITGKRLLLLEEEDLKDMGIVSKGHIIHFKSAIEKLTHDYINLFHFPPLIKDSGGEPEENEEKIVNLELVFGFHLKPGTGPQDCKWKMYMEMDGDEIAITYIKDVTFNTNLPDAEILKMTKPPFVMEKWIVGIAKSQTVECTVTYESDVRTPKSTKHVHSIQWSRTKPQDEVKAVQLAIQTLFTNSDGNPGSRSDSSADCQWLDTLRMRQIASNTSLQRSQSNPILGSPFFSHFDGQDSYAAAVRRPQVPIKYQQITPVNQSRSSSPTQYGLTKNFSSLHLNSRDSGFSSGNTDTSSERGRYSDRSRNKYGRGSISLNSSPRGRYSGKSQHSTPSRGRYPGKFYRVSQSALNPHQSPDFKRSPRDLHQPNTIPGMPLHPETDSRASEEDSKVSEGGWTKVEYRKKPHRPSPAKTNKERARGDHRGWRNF
UniProt P29966, sequence (P29966 whole entry, looked up): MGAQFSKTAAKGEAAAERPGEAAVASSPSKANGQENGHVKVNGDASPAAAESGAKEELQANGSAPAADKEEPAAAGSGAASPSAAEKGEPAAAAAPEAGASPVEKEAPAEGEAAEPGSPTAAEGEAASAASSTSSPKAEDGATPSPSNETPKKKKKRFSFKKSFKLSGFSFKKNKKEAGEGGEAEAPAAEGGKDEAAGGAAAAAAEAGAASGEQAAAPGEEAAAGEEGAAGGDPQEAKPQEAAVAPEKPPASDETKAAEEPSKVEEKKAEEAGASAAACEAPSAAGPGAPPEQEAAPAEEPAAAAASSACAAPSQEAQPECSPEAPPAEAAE
UniProt Q8WWC4, sequence (Q8WWC4 whole entry, looked up): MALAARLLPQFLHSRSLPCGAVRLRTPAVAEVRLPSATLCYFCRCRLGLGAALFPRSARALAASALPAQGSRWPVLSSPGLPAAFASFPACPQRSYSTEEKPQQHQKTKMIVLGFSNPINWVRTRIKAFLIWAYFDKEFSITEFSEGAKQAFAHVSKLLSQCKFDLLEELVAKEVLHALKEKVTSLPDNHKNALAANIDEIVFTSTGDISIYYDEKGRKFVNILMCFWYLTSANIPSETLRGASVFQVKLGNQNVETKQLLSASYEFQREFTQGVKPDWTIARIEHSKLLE
UniProt P43362, sequence (P43362 whole entry, looked up): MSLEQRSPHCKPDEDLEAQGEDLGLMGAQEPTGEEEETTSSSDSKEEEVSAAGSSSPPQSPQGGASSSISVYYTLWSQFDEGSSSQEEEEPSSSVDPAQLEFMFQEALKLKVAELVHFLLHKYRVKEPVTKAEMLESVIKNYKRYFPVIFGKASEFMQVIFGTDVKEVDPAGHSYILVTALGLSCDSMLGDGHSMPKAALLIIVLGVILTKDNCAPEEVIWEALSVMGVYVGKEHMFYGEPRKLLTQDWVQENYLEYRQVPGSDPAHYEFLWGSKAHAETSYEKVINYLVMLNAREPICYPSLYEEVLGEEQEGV
UniProt P13473, sequence (P13473 whole entry, looked up): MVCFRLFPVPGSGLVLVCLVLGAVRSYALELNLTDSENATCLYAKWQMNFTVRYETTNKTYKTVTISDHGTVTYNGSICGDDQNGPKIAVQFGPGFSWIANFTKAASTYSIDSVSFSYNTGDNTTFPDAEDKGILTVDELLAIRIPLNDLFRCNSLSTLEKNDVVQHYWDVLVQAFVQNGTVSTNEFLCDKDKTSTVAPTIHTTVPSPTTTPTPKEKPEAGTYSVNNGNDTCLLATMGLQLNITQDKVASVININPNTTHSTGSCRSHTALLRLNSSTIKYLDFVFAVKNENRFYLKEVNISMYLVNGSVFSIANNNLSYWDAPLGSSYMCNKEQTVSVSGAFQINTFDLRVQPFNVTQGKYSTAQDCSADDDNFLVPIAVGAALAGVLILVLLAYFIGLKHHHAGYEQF
UniProt Q12905, sequence (Q12905 whole entry, looked up): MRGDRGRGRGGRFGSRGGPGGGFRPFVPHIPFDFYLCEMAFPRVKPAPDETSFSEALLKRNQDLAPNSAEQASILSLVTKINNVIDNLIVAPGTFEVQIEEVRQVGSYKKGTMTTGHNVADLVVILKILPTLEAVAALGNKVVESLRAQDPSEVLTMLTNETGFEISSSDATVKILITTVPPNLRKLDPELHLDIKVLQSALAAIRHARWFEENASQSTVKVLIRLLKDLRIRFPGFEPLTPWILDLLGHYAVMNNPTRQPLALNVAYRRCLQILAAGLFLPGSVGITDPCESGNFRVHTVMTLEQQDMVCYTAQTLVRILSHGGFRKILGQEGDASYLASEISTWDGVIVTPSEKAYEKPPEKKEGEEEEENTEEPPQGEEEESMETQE
UniProt Q03252, sequence (Q03252 whole entry, looked up): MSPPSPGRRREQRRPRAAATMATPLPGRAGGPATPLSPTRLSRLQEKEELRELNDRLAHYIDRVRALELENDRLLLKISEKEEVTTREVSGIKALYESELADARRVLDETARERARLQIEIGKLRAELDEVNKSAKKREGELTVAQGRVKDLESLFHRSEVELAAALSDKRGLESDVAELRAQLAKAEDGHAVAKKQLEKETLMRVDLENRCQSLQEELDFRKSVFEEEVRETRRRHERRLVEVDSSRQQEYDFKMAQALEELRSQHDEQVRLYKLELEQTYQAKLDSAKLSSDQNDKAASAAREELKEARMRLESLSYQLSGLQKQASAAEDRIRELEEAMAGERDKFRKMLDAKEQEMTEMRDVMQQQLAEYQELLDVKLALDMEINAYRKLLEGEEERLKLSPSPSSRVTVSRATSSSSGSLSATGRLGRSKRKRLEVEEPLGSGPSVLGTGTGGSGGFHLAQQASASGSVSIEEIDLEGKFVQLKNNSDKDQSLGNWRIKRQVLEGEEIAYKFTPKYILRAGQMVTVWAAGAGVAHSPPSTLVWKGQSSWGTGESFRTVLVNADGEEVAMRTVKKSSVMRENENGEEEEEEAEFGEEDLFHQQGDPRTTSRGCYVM

Row | Target | log2 fold change (erlotinib) | log2 fold change [1] | log2 fold change [2] | log2 fold change [3] | log2 fold change [4] | log2 fold change [5] | log2 fold change [6] | log2 fold change [7] | log2 fold change [8] | log2 fold change [9] | log2 fold change (IRAK-1-4 Inhibitor I) | log2 fold change (ibrutinib) | log2 fold change [10] | log2 fold change (ralimetinib) | log2 fold change [11] | log2 fold change [12] | log2 fold change [13] | log2 fold change (pinometostat) | log2 fold change [14] | log2 fold change [15]
1 | LMNB2 (UniProt Q03252) | 0.027 | 0.062 | 0.001 | 0.025 | -0.042 | 0.099 | -0.066 | -0.186 | -0.167 | 0.001 | -0.026 | -0.017 | -0.214 (active) | -0.018 | 0.052 | -0.093 | 0.03 | 0.011 | -0.013 | -0.022
2 | MIF (UniProt P14174) | 0.058 | 0.128 | 0.368 (active) | 0.033 | -0.07 | 0.034 | -0.037 | -0.069 | -0.057 | -0.029 | 0.017 | 0.039 | -0.014 | 0.071 | -0.119 | 0.052 | 0.04 | -0.043 | 0.201 | 0.133
3 | MAGEA9 (UniProt P43362) | 0.05 | 0.032 | 0.001 | 0.076 | -0.07 | 0.074 | -0.021 | -0.058 | -0.191 | 0.018 | 0.008 | -0.094 | 0.101 | 0 | 0.031 | -0.256 | 0.087 | 0.009 | 0.057 | -0.49 (active)
4 | MARCKS (UniProt P29966) | -0.033 | -0.032 | 0.061 | 0.045 | -0.026 | 0.048 | 0.119 | 0.025 | 0.01 | 0.118 | -0.077 | 0.071 | 0.014 | 0.025 | -0.099 | 0.039 | 0.134 | -0.109 | 0.031 | 0.002
5 | ILF2 (UniProt Q12905) | -0.098 | -0.087 | -0.214 | 0.009 | -0.088 | 0.066 | -0.035 | -0.011 | -0.005 | -0.175 | -0.095 | 0.027 | 0.155 | 0.131 | 0.082 | 0.318 | -0.024 | 0.064 | -0.014 | 0.204
6 | MAIP1 (UniProt Q8WWC4) | -0.02 | 0.006 | -0.012 | 0.002 | 0.02 | 0.042 | 0.066 | 0.037 | -0.024 | 0.012 | 0 | -0.014 | -0.004 | -0.028 | 0.09 | -0.201 | -0.026 | -0.042 | -0.011 | 0.052
7 | KCTD2 (UniProt Q14681) | 0.177 | -0.154 | -0.125 | -0.126 | 0.158 | -0.062 | 0.055 | -0.106 | 0.26 | -0.005 | -0.03 | 0.058 | -0.054 | 0 | -0.015 | 0.016 | 0.171 | 0.052 | -0.049 | -0.028
8 | MGST1 (UniProt P10620) | -0.032 | -0.037 | 0.063 | 0.021 | 0.02 | 0.038 | 0.024 | -0.057 | -0.004 | -0.049 | 0.002 | 0.033 | 0.064 | -0.01 | -0.001 | -0.004 | 0.011 | -0.074 | 0.032 | 0.054
9 | LAMP2 isoform 2 (UniProt P13473) | -0.072 | 0.02 | 0.041 | 0.082 | -0.022 | 0.088 |  | -0.007 | 0.018 | 0.049 | 0.127 | -0.007 | 0.012 |  | 0.115 | -0.713 (active) |  | -0.026 | 0.03 | -0.078
10 | ITPRIP (UniProt Q8IWB1) | 0.012 | -0.086 | 0.052 | 0.034 | -0.05 | 0.01 | -0.085 | -0.094 | -0.02 | 0.012 | -0.063 | 0.059 | -0.013 | 0.005 | 0.007 | -0.074 | 0.082 | -0.005 | -0.001 | 0.022
11 | ME2 (UniProt P23368) | -0.017 | -0.017 | 0.01 | -0.078 | 0.036 | -0.024 | 0.055 | -0.061 | 0.008 | 0.081 | 0.009 | -0.039 | 0.213 | -0.003 | 0.036 | 0.152 | 0.025 | -0.021 | -0.048 | -0.042
12 | MAP3K20 isoform 2 (UniProt Q9NYL2) | -0.002 | -0.128 | 0.051 | 0.052 | -0.091 |  |  | -0.168 | -0.004 | 0.007 | -0.164 |  | -0.126 |  | 0.078 | 0.089 |  | -0.021 | 0.01 | -0.071
13 | LRRFIP1 isoform 4 (UniProt Q32MZ4) | -0.122 | -1.2 (active) | -0.121 | -0.006 | -0.045 |  |  | 0.072 |  |  | -0.06 |  | 0.163 |  | -0.019 | 0.031 |  | -0.019 |  | 
